Source: PubChem BioAssay AID1259313 (Sanford-Burnham Center for Chemical Genomics, 2017)
The campaign covered roughly 340,000 compounds. About 8,500 (2.5%) were called active.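 The calls were made as follows: active = melting temperature shift of at least 10% of the positive control shift, at one fixed dose; inactive = the rest.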 Many of the other results were omitted from the sample, so actives are more common in it than they were.

These compounds were tested on Glutamate receptor ionotropic, NMDA 3A (GRIN3A) ligand-binding domain (assay: binders of NR3A ligand-binding domain, primary screen, biophysical, differential scanning fluorimetry, uHTS (AID 1259313)). Conditions: NR3A LBD differential scanning fluorimetry, at 25 µM, stronger effect = higher value, 0% = protein alone, 100% = glycine-bound protein.

Tm shift relative to glycine control, inactive:
Oc1cccc(C2c3[nH]c4ccccc4c3CCN2Cc2cnn(-c3ccccc3)c2)c1 (stereo not given) 9.57%
Cc1ccc(-c2nn(-c3ccccc3)cc2/C=C2\SC(=S)N(CCCCCC(=O)O)C2=O)o1 -394%
CC(C)CN(Cc1c(O)ccc2c(=O)c(-c3ccccc3)coc12)CC(C)C -7.19%
COc1ccc(NC(=O)CSCc2ccc([N+](=O)[O-])cc2)cc1OC 4.6%
COc1cc(OC)cc(C(=O)NCC(=O)N2CCCCCCC2)c1 3.22%
CN(NC(=O)c1ccccc1F)c1nc(C(F)(F)F)nc2ccccc12 0.16%
COC(=O)CSc1ccc2nnc(CCNS(=O)(=O)c3ccc(C)cc3)n2n1 -0.94%
Cc1ccc(S(=O)(=O)N2CCCCC2)cc1NC(=O)c1cccnc1 -0.36%
O=C(O)c1ccccc1/C=N/Nc1ccc(S(=O)(=O)Nc2ccc(Cl)cc2)cc1[N+](=O)[O-] 9.21%
CC(C)(C)NC(=O)NC(=O)COC(=O)C1c2ccccc2Oc2ccccc21 -5.02%
Cc1cccc(N(CC(=O)N=Nc2c(O)[nH]c3ccccc23)S(C)(=O)=O)c1C -1.51%
O=C(CSc1ncn[nH]1)Nc1nc(-c2cccc([N+](=O)[O-])c2)cs1 -2.42%
O=c1ccn([C@@H]2O[C@H](CNS(=O)(=O)c3cc4ccccc4s3)[C@@H](O)[C@H]2O)c(=O)[nH]1 -1.03%
Cc1ccc(N2C(=O)C(CC(=O)Nc3cccc(F)c3)N(CCc3ccncc3)C2=O)cc1 (stereo not given) 0.4%
O=C(Nc1cccc(Cl)c1)c1cncn1-c1ccc(F)cc1 -0.7%
CC(=O)Nc1ccc(Nc2cc(C)nc(Nc3ccc(NC(C)=O)cc3)n2)cc1 -4.37%
COC(=O)c1ccc(NC(=O)c2ccccc2NS(=O)(=O)c2ccccc2)cc1 2.17%
O=C(Nc1ccc(S(=O)(=O)Nc2nccs2)cc1)c1cccc(S(=O)(=O)N2CCOCC2)c1 -7.34%
O=C(NCCCn1ccnc1)/C(=C\c1ccccc1F)NC(=O)c1ccccc1 -0.09%
CC(C)NC(=O)NC(=O)CSc1nnc(-c2ccccc2F)n1N -0.64%
C=CCNC(=O)COC(=O)c1ccccc1C(=O)N(C)C1CCCCC1 -0.25%
CC(Oc1ccc(-c2ccccc2)c(F)c1)c1ccn(S(=O)(=O)c2cccc3ccccc23)n1 (stereo not given) 1.41%
CCNc1nc(NC(C)C)nc(N2CC(=O)N(CC(=O)OCC)C2=N)n1 -4.17%
CC(=O)NCc1ccc(-c2csc(NC(=O)CCCc3nc4ccccc4c(=O)[nH]3)n2)cc1 -1.27%
COc1cc(CC(=O)NCc2cccs2)cc(OC)c1OC 2.82%
CCOC(=O)N1CCN(C(=O)c2ccccc2SCC(=O)NCC2CCCCC2)CC1 0.96%
O=C(Cn1c(NCCO)nc2ccccc21)c1ccc(Cl)cc1Cl -1.09%
CCN(CC(=O)Nc1c(F)cccc1F)C(=O)CN1c2cccc3cccc(c23)S1(=O)=O -0.42%
COc1cc(/C=C2/C(=O)ON=C2C)ccc1OCc1cccc(F)c1 -26.4%
CCOc1ccccc1-c1cc(C(=O)N/N=C(\C)c2cccnc2)c2ccccc2n1 -0.86%
CN(C)C(=O)CCC(=O)N1CCCCC1C(=O)Nc1ccc(Oc2ccccc2F)cc1 (stereo not given) -0.77%
Cc1ccc(NC(=O)c2cccc(S(=O)(=O)N3CCCc4ccccc43)c2)nc1 2.57%
Cc1onc(-c2c(F)cccc2Cl)c1C(=O)Nc1cccc(S(=O)(=O)N2CCCCC2)c1 -2.74%
COc1ccc(-c2nc(N)ncc2-c2ccc(Cl)cc2)c(O)c1 -3.97%
CCN(CC)CC(=O)c1c[nH]c2ccc(OC)cc12 -2.92%
CN(CC(=O)Nc1c(Cl)cccc1Cl)C(=O)CNC(=O)C1CCCCC1 0.17%

Tm shift relative to glycine control, active:
COCCNC(=O)c1onc(CSc2cccc(C)c2)c1C(=O)O 18.5%
Cc1ccc(-c2cccc([C@H]3[C@@H]4C=CC[C@@H](C)[C@@H]4C(=O)N3Cc3ccccc3)c2)cc1 15.4%
Cc1cccc(N=C2NN=C(c3c[nH]c4ccccc34)CS2)c1 19.3%
N#C/C(=C(/O)Cc1cccc2ccccc12)c1nc2ccccc2s1 19.3%
Cc1cccc(C(=O)N2CCN(S(=O)(=O)N3CCCCC3)CC2)c1 11.1%
S=C(NCc1ccc(Cl)cc1)NC12CC3CC(CC(C3)C1)C2 15.2%
O=C(NCCc1c[nH]c2ccc(Cl)cc12)c1ccc([N+](=O)[O-])cc1 17.5%
O=C(NC(=S)Nc1ccc(NC(=O)c2cccs2)cc1)c1ccc([N+](=O)[O-])cc1 24.7%
O=C(Nc1ccc(NC(=O)c2ccco2)c(Cl)c1)c1cccc([N+](=O)[O-])c1 24.7%
